# In the library only some 0.3% were active in any assay of this set; here they are far more common.
# NPYLR7 ag: mosquito NPYLR7 agonism; HEK293T NPYLR7/Galpha15, GCaMP6s calcium fluorescence; activation, % at 10 µM; actives 0.15% (n = 270,000); in the data active = activation above about 40%;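 also: 0% = vehicle and 100% = reference agonist at the receptor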
# mcGAS lum: mouse cGAS inhibition by luminescence | actives 0.15% (n = 160,000) | recombinant cGAS, Kinase-Glo ATP depletion luminescence | inhibition, % at 12.5 µM | AID 1259399;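 also: 0% = negative control wells and 100% = reference inhibitor with no enzyme activity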
# Target sequence (Q8C6L5 whole entry, looked up): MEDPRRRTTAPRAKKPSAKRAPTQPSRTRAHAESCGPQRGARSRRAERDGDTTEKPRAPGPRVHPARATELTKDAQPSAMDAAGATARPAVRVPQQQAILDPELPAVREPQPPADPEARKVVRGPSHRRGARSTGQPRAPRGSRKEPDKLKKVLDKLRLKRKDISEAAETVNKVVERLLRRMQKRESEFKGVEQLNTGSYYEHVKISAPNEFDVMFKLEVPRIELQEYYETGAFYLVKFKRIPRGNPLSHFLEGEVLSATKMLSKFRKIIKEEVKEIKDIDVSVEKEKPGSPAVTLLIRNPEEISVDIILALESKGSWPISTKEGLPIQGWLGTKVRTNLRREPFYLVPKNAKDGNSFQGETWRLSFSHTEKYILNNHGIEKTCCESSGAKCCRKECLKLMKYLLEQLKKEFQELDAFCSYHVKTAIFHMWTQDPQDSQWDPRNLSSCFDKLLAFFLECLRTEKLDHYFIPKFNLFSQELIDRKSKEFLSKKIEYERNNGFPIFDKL
# hcGAS inh: inhibitors of human cGAS. recombinant h-cGAS, ATP depletion, Kinase-Glo luminescence. inhibition, % at 12.5 µM. actives 0.081% (n = 290,000). AID 1259398;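 also: 0% = vehicle reaction and 100% = reaction without DNA for no activity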
# Numbers without * were called inactive; x = no result shown; ! = not active in a repeat. Rule as the data show it, unless noted: active = inhibition above about 40%; inactive = the rest.
SMILES,NPYLR7 ag,mcGAS lum,hcGAS inh
CCCC1C=CCN1c1ncnc2sc3c(c12)CCNC3 (configuration not stated),4.1,-9.4,-4.7
c1ccc(CNc2nc(NCCc3ccncc3)c3sccc3n2)cc1,59.3*,x,-11.1
Fc1ccccc1C1NCCc2cc3c(cc21)OCCO3 (configuration not stated),0.2,x,-7.7
NC(=O)C1CCN(C(=O)CCc2ccsc2)CC1,-4.0,x,-3.4
CC(C)NC(=O)C(C)N1CCc2onc(-c3ccc(C(F)(F)F)cc3)c2C1 (configuration not stated),134.9*,1.4,4.8
CC(C)(C)c1ccc(-c2nc3ccc(Cl)cn3c2NCc2ccccc2)cc1,-3.8,-7.5,-5.8
CCCSc1nc2c(c(=O)n1-c1cc(C)cc(C)c1)SCC2,-4.6,-1.6,1.8
O=C(NCCN1CCCC1)c1cc2n(n1)CCN(Cc1ccccc1C(F)(F)F)C2=O,8.5,-2.5,2.7
CSc1ccccc1NC(=O)c1cccc2cccnc12,5.9,x,0.9
O=C(O)c1c[nH]c2c(ccc3ccccc32)c1=O,5.4,42.3*,14.9
CCn1cc(C(=O)O)c(=O)c2cc(F)c(N3CCNCC3)cc21,-3.4,-4.1,-1.7
Cc1ccc(NC(=O)Cn2nc(-c3ccc(Br)cc3)ccc2=O)cc1,6.6,x,-12.8
COCCCN(CC(=O)N1CCc2sccc2C1c1ccc(OC)cc1)C(=O)/C=C/c1ccccc1 (configuration not stated),7.2,-3.3,0.8
Cc1nn2c(=O)[nH]c(SCC(N)=O)nc2c1-c1ccccc1,15.6,0.4,54.9*
COCCCN(CC(=O)N(Cc1ccc2c(c1)OCO2)Cc1cccs1)S(=O)(=O)c1cccc2cccnc12,-10.4,-3.7,-6.6
O=S(=O)(c1ccc2c(c1)OCCCO2)N1CCCC1c1nc2ccccc2s1 (configuration not stated),0.4,x,-6.0
CC(C)(C)c1ccc(-c2nc(NC(=O)C(=O)NC3CC3)n[nH]2)cc1,8.4,x,-5.2
C#CCOCC(O)CN(Cc1cccc(C)c1)Cc1ccco1 (configuration not stated),-1.1,-7.0,-6.4
Cc1cc(C=C2SC(N)=NC2=O)c(C)n1C1CC1,3.6,x,-9.7
Cc1ccnc(SCc2cc(=O)c(OC(=O)Cc3ccc(Cl)cc3)co2)n1,-12.6,32.6,-2.1
O=C(Nc1ncccc1O)c1nc(-c2ccccc2)n2c1CCCCC2,11.4,-13.1,65.8*
CCOC1CC(NC(=O)CNC(=O)c2ccccc2C)C1(C)C (configuration not stated),-7.5,x,-3.4
Cc1cc(=O)[nH]c2n[nH]c(=S)n12,-3.8,x,28.0
CCOC(=O)c1c(NC(=O)c2cccc(F)c2)sc(C(=O)Nc2cccc(OC)c2)c1C,7.5,-3.5,-4.7
Cc1ccc2c(c1)CCCN2CC(=O)N(CCC(N)=O)c1ccccc1,100.1*,3.2,2.6
SMILES,NPYLR7 ag,mcGAS lum,hcGAS inh
Cc1c(C(=O)NC(C)C(C)(C)C)cc(Br)cc1S(N)(=O)=O (configuration not stated),-0.1,-17.4,-10.1
COc1ccc(/C=C2\Oc3c(ccc4c3CN(CC3CCCO3)CO4)C2=O)cc1 (configuration not stated),63.7*,-5.7,-0.8
O=C(CSc1nnnn1Cc1ccccc1)Cn1cnc2ccccc2c1=O,3.8,x,-6.0
CC(=O)Nc1cccc(C(=O)N(C)CCC(C)N2CCCC2)c1 (configuration not stated),11.6,-8.4,-2.5
O=C(C1CCCN1C=CC(=O)C(F)(F)F)N1CCCC1 (configuration not stated),4.4,-6.3,-8.7
CCN(CC)CCCC(C)NC(=O)c1cc(-c2ccc(OC)cc2)nc2cc(-c3ccc(Cl)cc3)nn12 (configuration not stated),6.2,-2.6,-2.5
COc1c[nH]c(C(=O)Nc2ccc(C(C)C)cc2)cc1=O,0.6,x,-12.5
CC(C)NCC(O)c1cc(O)cc(O)c1 (configuration not stated),31.6,-5.3,-6.4
CCn1cc(C(=O)O)c(=O)c2cnc(N3CCNCC3)nc21,70.5*!,-7.0,-4.4
COc1cc(C=CC(=O)N2CCC(O)(Cc3ccccc3)CC2)ccc1OCc1ccccc1,11.2,-4.6,-3.8
COC(=O)C(c1ccccc1)C1C=CC(NC(=O)/C=C/c2ccccc2Cl)C1 (configuration not stated),3.8,0.7,3.9
CC(=O)NC(C)C(=O)N(C(C)C)C1CC1 (configuration not stated),9.1,x,-7.6
CSc1ccc(C(=O)N2CCC(n3c(C)nc4ccc(F)cc43)CC2)cc1,x,-5.0,-7.3
COCCN=Cc1cc(I)cc(I)c1O,50.9*,x,76.6*
COc1ccc(OC)c(-c2cnc(-c3cccc(CNC(=O)COc4ccccc4)c3)[nH]2)c1,-0.8,-3.6,-2.1
COc1ccc(C=CC(=O)c2ccc(C)o2)cc1OC,3.5,x,-2.9
CC(C)(C)OC(=O)N1CCN(c2cc(-c3ccccc3)nc3ncnn23)CC1,5.7,-6.3,-6.0
Cc1[nH]ccc2c1[nH]c1cc(=O)ccc12,-3.6,43.3*,49.0*!
CO[C@@]1(NC(=O)CSCC#N)C(=O)N2C(C(=O)O)=C(CSc3nnnn3C)CSC21 (some centres not stated),49.0*!,x,-5.8
NC(=O)N/N=C\c1c[nH]c2ccccc12,-6.1,0.1,1.3
CC1N(C)c2ccc(C=Cc3cc[n+](C)cc3)cc2C1(C)C (configuration not stated),66.7*,x,-16.3
Cc1nc(SCCO)c2c3c(sc2n1)CCCC3,-1.3,6.9,-4.5
COc1ccccc1-c1cc(C(=O)NCCN2CCCC2)n2nc(-c3ccc(Cl)cc3)cc2n1,-8.6,43.8*!,-4.3
COC(=O)c1ccc2c(c1C)NC(c1ccc([N+](=O)[O-])cc1)C1CC=CC21 (configuration not stated),-2.4,-1.4,-1.0
COc1cc(/C=C2\C(=N)N3N=CSC3=NC2=O)cc(Br)c1OC(=O)c1ccco1,48.7*,x,5.9
SMILES,NPYLR7 ag,mcGAS lum,hcGAS inh
Cc1c(C#N)sc(NC(=O)CCl)c1C#N,2.3,44.6*,6.9
Cc1c(C(=O)NCc2cccs2)cnn1-c1ncc2c(n1)-c1ccccc1CCC2,18.0,-12.2,-5.6
Cc1ccc(-c2ccnc3c(C(=O)O)cnn23)o1,20.1,x,-6.7
COCCN(CC(=O)N(CCc1c[nH]c2ccccc12)Cc1ccc(OC)c(OC)c1)C(=O)C(Cl)Cl,x,-4.8,-8.7
COc1cc(/C=C2/SC(=S)N(CC(=O)O)C2=O)cc(Br)c1O,-0.5,-4.2,-11.6
CCN1CCCC(NS(=O)(=O)c2cc(Br)ccc2OC)C1 (configuration not stated),4.3,x,-2.4
O=c1oc(-c2ccccc2O)nc2ccccc12,2.7,x,55.1*
COc1ccc(-n2ccnc2-c2nc(-c3cccs3)oc2C)cn1,57.4*,x,-9.5
CSCCC(C(=O)O)N1C(=O)/C(=C/c2ccc(O)cc2)SC1=S (configuration not stated),74.4*,0.6,-1.8
c1ccn2c(Sc3ncnc4sc5c(c34)CCCC5)nnc2c1,3.8,x,-0.3
Cc1cc(C)c2cc3c(cc2n1)CCN3CC(O)CO (configuration not stated),187.5*,x,-2.6
O=C(C1CC=CCC1)N1CCc2onc(-c3ccc(C(F)(F)F)cc3)c2C1 (configuration not stated),10.6,-17.4,-6.5
O=c1cc(-c2cc(O)c(O)c(O)c2)oc2cc(O)cc(O)c12,21.9,x,21.9
COc1ccc(/C=C2\Oc3c(ccc4c3CN(C3CC3)CO4)C2=O)cc1,2.9,-7.6,-3.8

# Screening data: PubChem, Fisher Drug Discovery Resource Center
